Inconclusive results are not listed. Where a call stands in place of a potency, no number is given. A number with no mark means an inactive call. Calls of active or inactive are those of the source. Calls follow the shape of the dose curve; as a rule, active = well fitted cell-killing curve with a large enough effect in the repeat runs; inconclusive = weak or mixed curves, or effect the other way; inactive = flat fitted curve, though single readings scatter.
Experiment: Caspase-3/7 induction in HepG2 cells by small molecules, qHTS cell viability counter screen (AID 1346981); also: nearly all actives have a fitted effect of over 30% in size
Details: CellTiter-Fluor fluorescence, 17 h; series mostly up to 92.4 µM
From the text: U.S. Tox21 Program National Center for Advancing Translational Sciences [NCATS] NIH Chemical Genomics Center [NCGC] U.S. Environmental Protection Agency [EPA] National Institutes of Environmental Health Sciences [NIEHS] National Toxicology Program [NTP] U.S. Food and Drug Administration [FDA] Tox21 Assay Overview: Apoptosis is a process of programmed cell death and plays a central role in the development of multicellular organisms. It is a highly regulated process and induces cell death by activating caspases, which are the members of cysteine aspartic acid-specific protease (caspase) family. Caspases involved in apoptosis are classified by their mechanism of action as initiator caspases (caspase-2, -8, -9 and -10) and executioner caspases (caspase-3, -6, and -7). Inhibition of apoptosis results in number of cancers, autoimmune diseases, inflammatory diseases and viral infection. To identify small molecule compounds that induce apoptosis, a homogeneous, luminescent Caspase-Glo 3/7 assay was used. Wild type HepG2 cells were used to screen Tox21 libraries for identifying caspase-3/7 activity inducers. Also cytotoxicity of the compounds was tested in parallel by measuring the cell viability using CellTiter-Fluor assay system in the same wells.
Tox21 Assay Protocol Summary: HepG2 cells were dispensed at 2,000 per well in 5uL of culture medium into white solid bottom 1536-well plates (Corning Life Sciences, Corning, NY) using a Multidrop Combi (Thermo Scientific, Waltham, MA) dispenser. The assay plates were incubated at 37 C and 5% CO2 for 5hr, and then 23nL of compounds dissolved in DMSO and positive control were transferred using a Pintool station ([…], San Diego, CA). The assay plates were incubated at 37C and 5% CO2 for 17hr. For cytotoxicity read, after 16hr incubation at 37C, 1uL CellTiter-Fluor reagent (Promega Corporation, Madison, WI) was added to each well of the assay plates using Flying Reagent Dispenser (FRD, Aurora Discovery, San Diego, CA). After 1hr incubation at 37C and 5% CO2, the fluorescence signal was quantified using a ViewLux plate reader (PerkinElmer, Shelton, CT).
Potency is read from the fitted curve at half-maximal effect.

SMILES	Potency	activity change, negative = cytotoxicity
CC(C)(c1ccc(Oc2ccc3c(c2)C(=O)OC3=O)cc1)c1ccc(Oc2ccc3c(c2)C(=O)OC3=O)cc1	inactive	
CC(C)COC(=O)CC(C(=O)OCC(C)C)S(=O)(=O)O (stereo not given)	inactive	
O=CO		4.68% [at 8.39 µM]
CCC(C)(C)C1CCC(=O)CC1	inactive	
O=C1c2ccccc2-c2ccccc21	inactive	
CCN(CC)C(=O)C1CN2CCc3cc(OC)c(OC)cc3C2CC1OC(C)=O (stereo not given)	inactive	
C=COCCOCCOC=C	inactive	
CCCCCC1CCCC(=O)O1 (stereo not given)	inactive	
CCOC(=O)CCCCCCCCC(=O)OCC	inactive	
NC(=O)NC(=O)Cc1ccccc1	inactive	
C1CCN2C[C@@H]3C[C@@H](CN4CCCC[C@@H]34)[C@H]2C1	inactive	
Cc1cccc(NC(=S)N(C)C)c1	inactive	
N#CCCOCCOCCC#N	inactive	
Nc1ccc(S(=O)(=O)NC(=O)c2ccccc2)cc1	inactive	
CC(Cl)COP(=O)(OCC(C)Cl)OCC(C)Cl (stereo not given)	inactive	
CCN1CN(CC)CN(CC)C1	inactive	
O=S(=O)(O)CCO	inactive	
C=CC(C)(O)CC/C=C(\C)CC (stereo not given)	inactive	
O=C(O)c1ccccc1C(=O)Nc1ccc(S(=O)(=O)Nc2nccs2)cc1	inactive	
C=C[Si](C)(C)O[Si](C)(C)C=C	inactive	

SMILES	Potency	activity change, negative = cytotoxicity
Cc1nc2n(c(=O)c1CCN1CCC(C(=O)c3ccc(F)cc3)CC1)CCS2	inactive	
C/C=C(\C)C(=O)OCC/C=C\CC	inactive	
CC(C)COC(=O)COc1ccc(Cl)cc1Cl	inactive	
CCCCCCCCCCC	inactive	
Nc1nc(=O)n([C@@H]2O[C@H](CO)[C@@H](O)[C@@H]2F)cc1I	inactive	
O=C(COCCOCCOCC(=O)Nc1c(I)cc(I)c(C(=O)O)c1I)Nc1c(I)cc(I)c(C(=O)O)c1I	inactive	
CC1=NN(c2ccc(S(=O)(=O)O)cc2)C(=O)C1N=Nc1ccccc1 (stereo not given)	61.1 µM (active)	
O=C(O)Cc1cccc(-c2cc(CCCCCCc3ccc(O[C@H]4O[C@H](CO)[C@@H](O)[C@H](O)[C@@H]4O)c(-c4cccc(CC(=O)O)c4)c3)ccc2O[C@H]2O[C@H](CO)[C@@H](O)[C@H](O)[C@@H]2O)c1		2.65% [at 0.349 µM]
CC(C)COC(=O)/C=C/c1ccccc1	inactive	
CCCCCCCCCOCC1CO1 (stereo not given)	inactive	
O=C(O)c1ccccc1C(=O)OCc1ccccc1	inactive	
CCCCCCCC/C=C\CCCCCCCC(=O)OC[C@@H](O)[C@H]1OC[C@H](O)[C@H]1O	inactive	
Nc1ccnc(=O)[nH]1	inactive	
COCCOCCOCCOC	inactive	
CO[Si](CCCS)(OC)OC	inactive	
CCCCC[Si](OCC)(OCC)OCC	inactive	
C=C[C@@H](C)CCC=C(C)C	inactive	
CN(C1CCCCC1)S(=O)(=O)c1ccccc1N	inactive	
O=C1NC2NC(=O)NC2N1 (stereo not given)	inactive	
CCCCCN(CCCOC)C(=O)C(CCC(=O)O)NC(=O)c1ccc(Cl)c(Cl)c1 (stereo not given)	inactive	
